Measurements published in PubChem BioAssay AID2153 (The Scripps Research Institute Molecular Screening Center, 2009).
The whole screen tested about 2,400 compounds, of which about 2,000 (83%) were called active. The set was probably picked from earlier hits. The list is a sample of the results. Unmarked numbers belong to inactive results.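 The calls were made as follows: active = inhibition above the solvent-only control well mean plus 3 SD, limit set per screening run (cut at about 23% in these data); inactive = the rest.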

Molecular target: Guanyl-specific ribonuclease T1 (Aspergillus oryzae (strain ATCC 42149 / RIB 40)) (UniProt P00651)
Sequence (P00651 whole entry, looked up): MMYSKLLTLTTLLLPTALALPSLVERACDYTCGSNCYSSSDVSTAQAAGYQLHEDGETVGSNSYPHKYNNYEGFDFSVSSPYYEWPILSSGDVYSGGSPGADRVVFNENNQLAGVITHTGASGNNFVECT
Experiment: RNase T1 inhibitors, counter-screen for TPT1 inhibitor project, biochemical, fluorescence polarization (AID 2153);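 also: plate controls were DMSO wells with enzyme for no effect and wells without RNase T1 for full effect; inhibitors block cleavage so intact labeled substrate keeps polarization high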
Details: RNase T1 cleavage, 1536-well, at 5 µM, stronger effect = higher value

SMILES | inhibition
O=C1NC(=O)N(Cc2ccco2)C(=O)/C1=C\c1ccc(-c2ccc(F)cc2)o1 | 20.3%
O=C1CC(=O)N(Cc2ccccc2)C(=O)N1CCCCCCN1C(=O)CC(=O)N(Cc2ccccc2)C1=O | 34.1% (active)
COc1ccccc1N=Nc1c(O)[nH]c(=S)[nH]c1=O | 77.7% (active)
O=C1NC(=O)N(Cc2ccco2)C(=O)/C1=C\c1cccn1CCOc1ccccc1 | 11.7%
CCN1C(=O)C(=Cc2c(C)n(CC(=O)NCC3CCCO3)c3ccccc23)C(=O)N(CC)C1=S (centres undefined) | 26.4% (active)
CCCCC(=O)N/N=C/c1c(O)n(CC)c(=S)n(CC)c1=O | 110% (active)
CC(C)n1c(=O)c(C=Nc2ccc(Br)cc2)c(O)n(Cc2ccco2)c1=O | 28.4% (active)
CC/C(=N\NC(=O)c1ccccc1O)c1c(O)n(Cc2ccccc2)c(=O)[nH]c1=O | 35.2% (active)
COc1ccc(N2C(=O)/C(=C/c3ccco3)C(=O)NC2=S)cc1 | 24.8% (active)
